Where “and” joins values, the source holds several entries; their conditions need not be identical. Equal values may be shown once. The source holds several records for some structures; these can differ, active in one and inactive in another. Calls of active or inactive are those of the source. A call without a number means that no potency is given here. Unless noted, calls follow the shape of the full dose curve.
Potency is read from the fitted curve at half-maximal effect.

Sequence of Estrogen receptor (Homo sapiens) (P03372 whole entry, looked up): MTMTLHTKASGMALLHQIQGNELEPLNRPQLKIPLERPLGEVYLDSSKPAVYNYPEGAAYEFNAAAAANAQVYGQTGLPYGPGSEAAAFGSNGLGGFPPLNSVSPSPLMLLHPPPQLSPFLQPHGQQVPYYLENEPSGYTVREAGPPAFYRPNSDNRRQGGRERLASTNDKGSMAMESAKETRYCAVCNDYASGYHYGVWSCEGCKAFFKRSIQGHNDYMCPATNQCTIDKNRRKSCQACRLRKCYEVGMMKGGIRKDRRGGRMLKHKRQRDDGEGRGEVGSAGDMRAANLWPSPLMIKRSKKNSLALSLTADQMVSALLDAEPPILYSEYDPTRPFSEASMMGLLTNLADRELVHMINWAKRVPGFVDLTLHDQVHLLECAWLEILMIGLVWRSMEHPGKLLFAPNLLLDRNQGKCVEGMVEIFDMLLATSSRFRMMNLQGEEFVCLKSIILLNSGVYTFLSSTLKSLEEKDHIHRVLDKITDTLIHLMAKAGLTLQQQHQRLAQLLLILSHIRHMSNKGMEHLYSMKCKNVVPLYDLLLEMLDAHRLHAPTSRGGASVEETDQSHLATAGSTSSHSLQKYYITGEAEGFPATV

The target in the first assay is Estrogen receptor (Homo sapiens) (UniProt P03372). Kind of assay: qHTS assay to identify small molecule antagonists of the estrogen receptor alpha (ER-alpha) signaling pathway (AID 743069; active = well fitted curve in the direction sought with a large enough effect in the signal ratio in the repeat runs, not every such curve was filed as active; inconclusive = weak or mixed curves, or effect the other way; inactive = no such curve, though single readings can be large or run the other way; the % refers to the signal ratio). Particulars: HEK293 ER-alpha-UAS-bla, beta-lactamase ratio, antagonist mode; series mostly up to 69.4 µM. The gist of the method:
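In this cell-based reporter format, GripTite HEK293 cells harbouring ER-alpha-UAS-bla were grown overnight with 2% charcoal-stripped FBS, dosed with DMSO-dissolved compounds, then challenged with 17beta-estradiol. After 18 hr at 37C, beta-lactamase activity was detected by FRET fluorescence.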
For the molecule `C=C1C[C@H]2[C@@H]3C=C(C)C4=CC(=O)CC[C@]4(C)[C@H]3CC[C@]2(C)[C@@]1(OC(C)=O)C(C)=O`, the Potency entry is “inactive”.
With `OC[C@H]1O[C@@H]2O[C@H]3[C@H](O)[C@@H](O)[C@@H](O[C@H]4[C@H](O)[C@@H](O)[C@@H](O[C@H]5[C@H](O)[C@@H](O)[C@@H](O[C@H]6[C@H](O)[C@@H](O)[C@@H](O[C@H]7[C@H](O)[C@@H](O)[C@@H](O[C@H]1[C@H](O)[C@H]2O)O[C@@H]7CO)O[C@@H]6CO)O[C@@H]5CO)O[C@@H]4CO)O[C@@H]3CO`, the Potency result was “inactive”.
On the same count and under the same terms, under `CC1(C)O[C@@H]2C[C@H]3[C@@H]4C[C@H](F)C5=CC(=O)C=C[C@]5(C)[C@@]4(F)[C@@H](O)C[C@]3(C)[C@]2(C(=O)CO)O1` stands “inactive”; under `CC1=CC(C)(C)Nc2ccccc21`, “inactive”; under `CCCCCC1C(=O)CCC1CC(=O)OC` (stereo not drawn), “inactive”.
Take `c1ccc2c(c1)ccc1cc3c(ccc4ccccc43)cc12`: the Potency result is “inactive”.
Take `CC(=O)[C@@]1(O)CC[C@H]2[C@@H]3C[C@H](C)C4=CC(=O)C=C[C@]4(C)[C@@]3(F)[C@@H](O)C[C@@]21C`: the Potency result is “inactive”.
Still for that read-out and setting: then `O=C(O)c1cc(=O)[nH]c(=O)[nH]1`, with “inactive”; and `Nc1ccc(O)c(N)c1`, with “inactive”; and `Cc1ccc(/C(=C\CN2CCCC2)c2ccccn2)cc1`, with “inactive”.
Same read-out and setting: under `Cc1ccc([N+](=O)[O-])c(C)c1` stands “inactive”; under `OC[C@@H](O)[C@@H](O[C@@H]1O[C@H](CO)[C@H](O)[C@H](O)[C@H]1O)[C@H](O)[C@@H](O)CO`, “inactive”; under `CC(=O)Nc1ccc2c(c1)Cc1cc(NC(C)=O)ccc1-2`, “inactive”.
On the same count and under the same terms, then `CCC(Cc1c(I)cc(I)c(N)c1I)C(=O)O` (stereo not drawn), with “inactive and 47.5 µM [inconclusive] (active)”.

System in the next assay: not listed separately
Kind of assay: qHTS assay to identify small molecule antagonists of the estrogen receptor alpha (ER-alpha) signaling pathway - cell viability counter screen (AID 743074). Also: nearly all actives have a fitted effect of over 45% in size. The settings on record: ERalpha-bla HEK293 viability, CellTiter-Glo luminescence, 18 h; series mostly up to 69.4 µM. In general terms: Quantitative high-throughput screening tests each substance at several concentrations.
With `c1ccc2c(c1)ccc1ncccc12`, the Potency entry is “inactive”.
In the case of `C=C1C[C@H]2[C@@H]3C=C(C)C4=CC(=O)CC[C@]4(C)[C@H]3CC[C@]2(C)[C@@]1(OC(C)=O)C(C)=O`, the Potency entry is “inactive”.
Take `Cc1cccc(Nc2ccccc2C(=O)O)c1C`: the Potency result is “inactive”.
The same measure, in the same setting: then `COCCOCCOCCO`, with “inactive”.
Turning to `OC[C@H]1O[C@@H]2O[C@H]3[C@H](O)[C@@H](O)[C@@H](O[C@H]4[C@H](O)[C@@H](O)[C@@H](O[C@H]5[C@H](O)[C@@H](O)[C@@H](O[C@H]6[C@H](O)[C@@H](O)[C@@H](O[C@H]7[C@H](O)[C@@H](O)[C@@H](O[C@H]1[C@H](O)[C@H]2O)O[C@@H]7CO)O[C@@H]6CO)O[C@@H]5CO)O[C@@H]4CO)O[C@@H]3CO`, the Potency entry is “inactive”.
On the same count and under the same terms, then `c1ccc2cc3ccccc3cc2c1`, with “inactive”; and `CN(C)CCCN1c2ccccc2Sc2ccc(Cl)cc21`, with “inactive”; and `NC[C@H](O)c1ccc(O)c(O)c1`, with “inactive”.
Still for that read-out and setting: then `C[C@]12CC[C@@H]3c4ccc(O)cc4CC[C@H]3[C@@H]1CC[C@@H]2O`, with “inactive”.
Same read-out and setting: then `CC1(C)O[C@@H]2C[C@H]3[C@@H]4C[C@H](F)C5=CC(=O)C=C[C@]5(C)[C@@]4(F)[C@@H](O)C[C@]3(C)[C@]2(C(=O)CO)O1`, with “inactive”.
Regarding `O=C(O)c1ccc(O)cc1`, the Potency result is “inactive”.
The same measure, in the same setting: under `CC[C@]12CCCN3CCc4c(n(c5ccccc45)[C@@](O)(C(=O)OC)C1)[C@@H]32` stands “inactive”; under `CC1=CC(C)(C)Nc2ccccc21`, “inactive”.
On the same count and under the same terms, then `CCCCCC1C(=O)CCC1CC(=O)OC` (stereo not drawn), with “inactive”; and `CN(Cc1cnc2nc(N)nc(N)c2n1)c1ccc(C(=O)N[C@@H](CCC(=O)O)C(=O)O)cc1`, with 0.239 µM (active); and `C=C[C@H]1CN2CC[C@H]1C[C@H]2[C@H](O)c1ccnc2ccc(OC)cc12`, with “inactive”.
The same measure, in the same setting: under `C=CCCCCCCCCCC` stands “inactive”.
For `Clc1ccc(Sc2cc(Cl)c(Cl)cc2Cl)cc1`, the Potency entry was “inactive”.
Same read-out and setting: then `Nc1ccc(N)c(Cl)c1`, with “inactive”.
Consider `c1ccc2c(c1)ccc1cc3c(ccc4ccccc43)cc12`, for which the Potency result was “inactive”.
Same read-out and setting: under `CC(=O)[C@@]1(O)CC[C@H]2[C@@H]3C[C@H](C)C4=CC(=O)C=C[C@]4(C)[C@@]3(F)[C@@H](O)C[C@@]21C` stands “inactive”; under `COC(=O)C(C)Oc1ccc(Oc2ncc(C(F)(F)F)cc2Cl)cc1` (stereo not drawn), “inactive”.
Same read-out and setting: then `O=C(O)c1cc(=O)[nH]c(=O)[nH]1`, with “inactive”; and `CC(C)[C@@H]1CC[C@@H](C)CC1=O`, with “inactive”; and `Nc1ccc(O)c(N)c1`, with “inactive”.
Same read-out and setting: under `Cc1ccc(/C(=C\CN2CCCC2)c2ccccn2)cc1` stands “inactive”.
Consider `Cc1ccc([N+](=O)[O-])c(C)c1`, for which the Potency result is “inactive”.
On the same count and under the same terms, then `CC/C=C\C/C=C\C/C=C\CCCCCCCC(=O)O`, with “inactive”; and `OC[C@@H](O)[C@@H](O[C@@H]1O[C@H](CO)[C@H](O)[C@H](O)[C@H]1O)[C@H](O)[C@@H](O)CO`, with “inactive”.

Values taken from PubChem BioAssay (Tox21).
